PubChem BioAssay AID2540 (Sanford-Burnham Center for Chemical Genomics, 2010)
Screen size: about 330,000 compounds; about 4,100 (1.2%) were called active. The sample as a whole holds a higher share of actives than the screen did. Unmarked numbers belong to inactive results. Rule as the data show it: active = inhibition above about 50%; inactive = the rest.

Each compound was assayed against Sentrin-specific protease 8 (Homo sapiens) (UniProt Q96LD8) (assay: SENP8 protease inhibitors, primary screen, biochemical, luminescence (AID 2540)). Conditions: purified SENP8, Z-RLRGG-aminoluciferin cleavage, at 10 µM, active compounds read high.
Chain of Sentrin-specific protease 8 (Homo sapiens) (Q96LD8 whole entry, looked up): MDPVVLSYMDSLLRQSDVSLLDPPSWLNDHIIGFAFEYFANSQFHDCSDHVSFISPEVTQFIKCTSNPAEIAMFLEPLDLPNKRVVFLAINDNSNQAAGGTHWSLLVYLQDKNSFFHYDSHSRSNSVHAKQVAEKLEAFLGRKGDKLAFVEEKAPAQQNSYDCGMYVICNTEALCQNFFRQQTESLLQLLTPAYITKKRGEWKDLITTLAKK

| SMILES | inhibition |
| --- | --- |
| O=C(NN=Cc1ccc(N2CCOCC2)cc1)c1cc2ccccc2cc1O | -1.63% |
| COc1cc(C(=O)NCC2(c3ccccc3)CCCC2)ccc1OC(C)C | 1.28% |
| O=C(CCC(=O)c1cccs1)Nc1nc2ccccc2s1 | -9.74% |
| COc1ccc(NC(=O)CNc2cc(S(=O)(=O)N3CCOCC3)ccc2N2CCOCC2)c(OC)c1 | 7.93% |
| Cc1ccccc1NS(=O)(=O)CCCCC(Cl)(Cl)Cl | 7.88% |
| COCCN(C(=O)CSCc1ccc(C)cc1)c1c(N)n(CC(C)C)c(=O)[nH]c1=O | -1.3% |
| COc1cccc(-c2nnc(SCCOc3ccc4c(C)cc(=O)oc4c3)o2)c1 | 1.03% |
| Cc1ccc(CNC(=O)[C@@H](NC(=O)Cc2ccccc2)C(C)C)cc1 | 2.25% |
| N#Cc1cc([N+](=O)[O-])ccc1NC(=O)COC(=O)c1cnccn1 | -2.92% |
| COc1ccccc1N=Cc1c(O)c2ccccc2oc1=O | 58.3% (active) |
| CC(=NCc1ccco1)c1c(C(F)(F)F)[nH]n(-c2nc3ccccc3s2)c1=O | 94.7% (active) |
| CCc1ccc(NC(=O)N2CCc3ccccc3C2)cc1 | -3.45% |
| COc1ccc(-c2nc(-c3ccccc3)no2)c(OC)c1 | 98% (active) |
| CSCCC(NC(=O)COc1ccccc1)C(=O)OCCOc1ccc(Br)cc1 (stereo not drawn) | -20.5% |
| Cc1nc(-c2ccc([N+](=O)[O-])cc2)c(-c2ccccc2)o1 | -11% |
| COc1ccc(Nc2nc(-c3ccccc3)cs2)cc1 | 82.8% (active) |
| COc1ccc(C(=O)COC(=O)c2ccc([N+](=O)[O-])s2)cc1OC | 61.6% (active) |
| O=C(Nc1ccn(Cc2ccccc2)n1)c1n[nH]c([N+](=O)[O-])c1Cl | 97.2% (active) |
| CCn1c(CC(=O)Nc2ccccc2)nnc1SCC(=O)N1CCOCC1 | 3.84% |
| CCC(C)(C)NC(=O)C(c1ccc(O)cc1)N(Cc1ccco1)C(=O)CCC(=O)Nc1ccccn1 (stereo not drawn) | -6.41% |
| Cc1cccc(/C(N)=N/OC(=O)c2ccccc2Cl)c1 | 94.7% (active) |
| O=[N+]([O-])c1cc(S(=O)(=O)NCCc2ccccn2)ccc1Cl | -1.07% |
| O=C(Nc1cc(Cl)ccc1N1CCOCC1)c1ccc(N2CCCC2=O)cc1 | 6.24% |
| CC(C)[C@@H]1NC(=O)c2cc([N+](=O)[O-])cc(I)c2NCCC[C@@H](C(=O)NC(CC(=O)O)C(N)=O)NC(=O)[C@H](CO)NC1=O (stereo partly drawn) | 3.05% |

| SMILES | inhibition |
| --- | --- |
| FC(F)(F)c1ccnc(Oc2ccc(C3=NCCS3)cc2)c1 | 67.8% (active) |
| COCC(C)NC(=O)COc1nncc2ccccc12 (stereo not drawn) | -1.01% |
| COCCOC(=O)c1sc(=S)n(CCOC)c1N | -1.86% |
| COc1ccc(C(=O)O/N=C(\N)c2ccccn2)cc1[N+](=O)[O-] | -12% |
| COc1ccc(C(=O)Nc2cccc(S(C)(=O)=O)c2)cc1 | -4.36% |
| CCCCCc1ccc(-c2ccc(OCC)cc2)nc1 | -5.58% |
| COc1ccc(/C=C2\SC(=O)N(CCC(=O)NCCCn3ccnc3)C2=O)cc1 | -11.9% |
| COc1ccc(C(=O)Nc2cc(C)ccc2NC(=O)COc2ccccc2)cc1 | -2.67% |
| O=C(NCCCN1CCOCC1)c1cnn2c(-c3ccccc3)cc(-c3ccccc3)nc12 | -0.117% |
| Cc1cc(N2CCOCC2)nc(-c2ccc(Br)cc2)n1 | -13.3% |
| Fc1ccc(COc2ccc(-c3nnco3)cc2)cc1 | 52.5% (active) |
| Cc1ccc2cc(/C=N/Nc3ccc(C(=O)O)cc3)c(Cl)nc2c1 | -3.31% |
| Cc1cccc(NS(=O)(=O)c2ccc(C)c(C(=O)NCC(c3ccccc3)N(C)C)c2)c1 (stereo not drawn) | 8.98% |
| COCCCN(C(=O)CSCc1ccc(C)cc1)c1c(N)n(Cc2ccccc2)c(=O)[nH]c1=O | -5.5% |
| CCOc1ccc(C(O)Cc2nc3ccccc3n2C)cc1 (stereo not drawn) | 1.07% |
| CC(CNc1ccc([N+](=O)[O-])cc1)NC(=O)c1ccccc1Br (stereo not drawn) | 0% |
| C/C(=N\NC(=O)CNC(=O)C(c1ccccc1)c1ccccc1)c1ccc(C)cc1 | -7.34% |
| CC12CCC(=O)N1C(C(=O)Nc1ccc(F)c(F)c1F)CS2 (stereo not drawn) | -5.83% |
| CC(C)(C)c1cc(NC(=O)NN2CCOCC2)nn1-c1c(Cl)cc(Cl)cc1Cl | 1.46% |
| CCc1noc(C)c1C(=O)Nc1nc(-c2ccccc2)cs1 | -12.4% |
| CC(=O)c1cc2c(cc1NC(=O)CN1CCCCCC1)OCO2 | 6.92% |
| COc1cccc(NC(=O)COC(=O)/C=C/c2ccco2)c1 | -1.22% |
| Cc1ccsc1C(=O)OCC(=O)c1cc(C)n(CC2CCCO2)c1C (stereo not drawn) | 91.1% (active) |
| Clc1ccc(Nc2nc(-c3cccs3)cs2)nc1 | 10.9% |

| SMILES | inhibition |
| --- | --- |
| Cc1cc(=O)n2[nH]c(-c3cccc(Cl)c3)cc2n1 | -14% |
| O=C(Nc1ccc2c(c1)CCC2)c1ccc(Br)s1 | 61.5% (active) |
| O=CN1CCN(C(=O)c2ccc(Br)o2)CC1 | 0.91% |
| Cc1ccc(C(=O)NNC2=Nc3cc([N+](=O)[O-])ccc3OC2)cc1 | -6.4% |
| Cc1cn(C)c(=O)n(C)c1=O | -18.1% |
| COc1ccc(-c2csc(Nc3ccccn3)n2)cc1 | 85.4% (active) |
| COc1ccc(CCNC(=O)CCn2c(=O)c3ccccc3n(CC(=O)NCC3CCCO3)c2=O)cc1OC (stereo not drawn) | -9.64% |
| CCOc1ccc(NC(=O)C/C(C)=N/NC(=O)Cc2cccs2)cc1 | -7.21% |
| O=C(Nc1ccccc1)c1cc2ccccc2[nH]1 | 72% (active) |
| O=C1/C(=C/c2cccs2)CCC1C1CCCC1 (stereo not drawn) | 80.6% (active) |
| Clc1ccc(-n2nnnc2-c2cnc(-c3ccccn3)nc2-c2cccs2)cc1 | -4.12% |
| CC(C)Cn1c(SCC(=O)Nc2ccc(Cl)cc2F)nc(O)cc1=O | 0.222% |
| Cc1cc(OC(=O)c2ccc(OC(C)C)cc2)c([N+](=O)[O-])c(=O)[nH]1 | 1.33% |
| CCN(CC)CCn1c2c(c(SCC(=O)Nc3nc4ccccc4s3)nc1=O)CCCC2 | 3.66% |
| CCCOC(=O)c1c(NC(=O)c2cnn3c2NC(c2ccccc2)CC3C(F)(F)F)sc2c1CCCC2 (stereo not drawn) | -1.5% |
| CCN1C(=O)c2cccc3c(N)ccc1c23 | 83.8% (active) |
| COc1ccc(C(=O)/C=C/Nc2ccccn2)cc1 | 95.5% (active) |
| O=C1CCC(C(=O)N2CCN(c3ccccc3Cl)CC2)CN1CC1CCCCC1 (stereo not drawn) | -2.96% |
| Cc1ccc2c(c1)NCC(C(=O)NC1CCC(C)CC1)O2 (stereo not drawn) | -10.8% |
| Cc1ccc(NC(=O)Nc2nnc(-c3ccncc3)s2)cc1 | -9.37% |
| Cc1[nH]n(-c2ccccc2)c(=O)c1N=Nc1ccccc1C(=O)N1CCCCC1 | -1.4% |
| COCc1nnc(NC(=O)c2ccc3c(c2)OCO3)s1 | 0.871% |
| COc1cc(C2C(C(=O)c3cccs3)=C(O)C(=O)N2CCN2CCOCC2)ccc1OCCC(C)C (stereo not drawn) | -3.6% |
| COc1ccc2c(c1)C=CC1(O2)N(CCO)c2ccccc2C1(C)C (stereo not drawn) | 0.788% |

| SMILES | inhibition |
| --- | --- |
| Cc1cc(NC(=O)c2ccc(F)cc2)ccc1NC(=O)c1ccco1 | 55.5% (active) |
| Cc1cc(=O)[nH]c(N/N=C/c2ccc3c(c2)OCCO3)n1 | -1.24% |
| O=C(Nc1ccc(C(=O)O)c(O)c1)c1ccccc1 | 76.3% (active) |
| CN(Cc1nc2ccccc2s1)C(=O)c1ccc(F)cc1 | -4.17% |
| CCCN1CC=C2C(C#N)=C(N)C(C#N)(C#N)C(c3cc(OC)ccc3OC)C2C1 (stereo not drawn) | 0.594% |
| O=C(c1ccncc1)c1ccc([N+](=O)[O-])cc1 | -5.02% |
| CN(C)C(=O)c1ccc(NC(=O)COC(=O)c2cc3c(s2)CCCCC3)cc1 | -5.57% |
| COc1ccc(C(=O)OCC(=O)c2ccc(Cl)s2)c(OC)c1OC | -5.24% |
| CCOC(=O)CSc1nnc(-c2ccc([N+](=O)[O-])cc2)o1 | 1.65% |
| CCc1ccc(-c2cc(C(=O)NCc3ccco3)c3ccccc3n2)s1 | -4.94% |
| Cc1cc(=O)oc2c(C(=O)c3ccccc3)c(OCC(N)=O)ccc12 | 5.39% |
| COc1cc(NC(=O)c2ccc3c(c2)OCO3)ccc1NC(=O)c1cccs1 | -17.4% |
| O=C(Nc1cc2c3c(c1)CC(=O)N3CCC2)c1ccccc1F | 3.3% |
| CC(C)(C)OC(=O)C[C@@H]1C/C=C\C[C@H](CC(=O)N[C@@H](CO)Cc2ccccc2)C(=O)N[C@H](Cc2ccccc2)COC1=O | -7.09% |
| O=C(Nc1ccccc1F)c1ccc2c(c1)OCO2 | 65.2% (active) |
| CC(=O)N1CC2(C)CN(C(C)=O)CC(C)(C1)C2=O | 1.73% |
| CC12CCC(C(=O)N(CCC#N)CCC#N)(CC1=O)C2(C)C (stereo not drawn) | -1.58% |
| COc1ccc(CNc2c(CO)cnc3c2cnn3C)cc1 | 3.66% |
| CC(C)C(=O)Nc1ccc(C(=O)NNC(=O)c2cccs2)cc1 | -0.29% |
| O=C(COc1ccc2c(c1)CCC2)N1CCN(c2ccc(F)cc2)CC1 | -17.5% |
| COc1ccccc1OC(C)C(=O)Nc1ccc(S(=O)(=O)Nc2nccs2)cc1 (stereo not drawn) | -3.08% |
